The list is not random: actives were taken first. Their share in the collection is about 21%.
Cycloheximide cs – counter-screen hit for Shiga toxin inhibitors, cycloheximide; hit rate 12% among 300,000; max response, %; cell reporter, cycloheximide protein synthesis inhibition counterscreen; in the data active = max response mostly above about 13%, no sharp cut-off; inactive = mostly below about 14%; note: read at 38.3 µM for the half of the compounds with a filed dose; 0% is about no effect
Pf growth 96h – inhibits malaria parasite growth, 96 h; hit rate 6.9% among 320,000; Potency, µM (highest dose often 28.7 µM), without a hit: at the top dose activity change, negative = inhibition, hits mostly inhibitors; P. falciparum luciferase reporter growth, 96 h; note: potency is the fitted concentration of half-maximal effect; % is set by controls: 0 for no effect and ±100 for the full control effect
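Plates of compound plus infected erythrocytes (2% hematocrit, 0.05% parasitemia final) incubate 96 hours, 37 C, 5% CO2. Detection reagent added; reduced luminescence from the parasites' luciferase reporter flags inhibition.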
HCV inhibitor – HCV inhibition | Potency, µM (series often up to 41.8 µM), inactives show at the highest dose activity change, negative = inhibition, most hits filed as inhibitors | hit rate 3.4% among 340,000 | AID 651820 | Huh7.5.1 HCVcc-Cre infection, luciferase reporter, 44 h; note: potency is the fitted concentration of half-maximal effect; % is set by controls: 0 for no effect and ±100 for the full control effect
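Infectious HCV cell culture screen: compound-treated cells (1,000/well, pre-plated 4 h) are infected with HCVcc-Cre at roughly 0.5 moi and grown 44 h. Infection is quantified by luciferase signal after 15 min substrate incubation at room temperature.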
Pf growth 48h – P. falciparum growth inhibition at 48 hours (one generation) | P. falciparum luciferase growth in erythrocytes, 48 h | Potency, µM (doses to about 28.7 µM), without a hit: at the top dose activity change, negative = inhibition, actives largely listed as inhibitors | hit rate 5.9% among 310,000 | AID 504832; note: potency is the fitted concentration of half-maximal effect; % is set by controls: 0 for no effect and ±100 for the full control effect
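Growth was read as firefly luciferase luminescence after a 48 h, 37 C, 5% CO2 exposure of compounds to reporter-bearing P. falciparum cultures (0.1% parasitemia, 2% hematocrit final) in Albumax-supplemented RPMI 1640.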
Shiga inhibitor – Shiga toxin inhibition | Vero cells, Shiga toxin protein synthesis inhibition reporter | inhibition, % at 38.7 µM | hit rate 9.2% among 290,000; in the data active = inhibition mostly above about 28%, no sharp cut-off; inactive = mostly below about 43%; note: 0% is about no effect
AMA1 RON2 block – disrupts binding of P. falciparum AMA1 to RON2 | Potency, µM (top dose mostly 58.2 µM), without a hit: top-dose activity change, negative = inhibition, actives largely listed as inhibitors | AlphaScreen AMA1-biotinylated RON2 peptide binding | hit rate 0.2% among 360,000;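 note: potency is the fitted concentration of half-maximal effect; 0% = vehicle wells and -100% = peptide control; nearly all actives have a fitted effect of over 45% in size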
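AMA1 (3D7) with his tag at 25 nM final met compounds first, then biotinylated RON2 peptide at 25 nM; detection used donor plus acceptor beads, 10 µg/mL apiece, read by AlphaScreen after 30 min at room temperature.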
* = called active by the depositor; ? = inconclusive; / = no result shown; ! = not confirmed by another sample; [ ] = remark or other dose. Unless noted, calls come from the whole dose curve; as a rule, active = well fitted curve in the direction sought with a large enough effect; inconclusive = small, poorly fitted or top-dose-only effect, or another doubt; inactive = no such curve, though single readings can be large; an effect the other way counts as inactive or inconclusive.

SMILES | Cycloheximide cs | Pf growth 96h | HCV inhibitor | Pf growth 48h | Shiga inhibitor | AMA1 RON2 block
CCOc1ccc(N/C(C)=C/C(=O)c2ccc3c(c2)OCCO3)cc1 | 56* | ? | ? | 112% | 60* | -17%
CN(C)S(=O)(=O)c1cccc(C(=O)OCC(=O)Nc2ccc3c(c2)OCCO3)c1 | / | 40% | 13% | 7% | / | -5%
O=C(COc1ccccc1)Nc1ccccc1Cl | 41* | ? | 10% | 103% | 108* | 7%
O=c1cc(-c2ccccc2)nc2nc[nH]n12 | -4 | 0.29µM* | 14% | / | -12 | -9%
COc1ccc(OCC(=O)Nc2ccc(S(=O)(=O)N3CCOCC3)cc2)cc1 | -1 | ? | -10% | -14% | -9 | 15%
O=C1C(Nc2ccccc2)=C(N2CCCCC2)C(=O)c2ccccc21 | 31* | 34% | 10µM* | 0.47µM* | 72* | 0%
COC(=O)Nc1ccc2c(c1)N(C(=O)CCN(C)C)c1ccccc1CC2 | -1 | 7.4µM* | -13% | -6% | 0 | 4%
COc1cccc(CN(CCC(C)C)S(=O)(=O)c2cc(Br)ccc2Br)c1 | / | / | -16% | / | / | 14%
O=C(COc1ccccc1Br)NC(=O)NC1CCCC1 | / | 43% | -28% | 94% | / | -14%
CCC1(CC)NC(=O)N(CC(=O)N2CCN(c3ccccc3F)CC2)C1=O | / | 1% | 7% | 6% | / | 1%
Nc1ccc2sc(N)nc2c1 | / | ? | 4% | 64% | / | -10%
O=C(COc1ccc(S(=O)(=O)N2CCOCC2)cc1)NC1CCCCC1 | / | 12µM* | -15% | ? | / | -2%
CN(C)CCCN1c2ccccc2Sc2ccc(Cl)cc21 | -4 | ? | ? | 10µM* | -15 | ?
O=C(NCC(c1ccco1)N1CCOCC1)c1ccc(Cl)cc1 (centres undefined) | / | 46% | 11% | 23% | / | -14%
O=C(CCCCCn1c(=S)[nH]c2ccccc2c1=O)N1CCC2(CC1)OCCO2 | -2 | 15% | -5% | 8.3µM* | -23 | 43%
CC1CCCCN1C(=O)CN1C(=O)c2ccccc2S1(=O)=O (centres undefined) | / | 57% | 3% | 26% | / | 17%
COc1ccc(CN2C(=O)CCC2(C)c2nc3ccccc3[nH]2)cc1 (centres undefined) | / | / | / | / | / | 3%
COc1ccc(CCN=c2c([N+](=O)[O-])nn(-c3cccc(C)c3)n2O)cc1OC | 2 | 0% | ? | 0% | 9 | -11%
CC1CCN(c2nncc3ccccc23)CC1 | -2 | 6.6µM* | -9% | ? | 22 | 0%
COc1ccc(OC)c(-n2c(SCC(=O)NCc3ccco3)nnc2-c2c[nH]c3ccccc23)c1 | -2 | 2.6µM* | -14% | / | 12 | -20%
Cc1cc(C(=O)COc2ccc(F)cc2Br)c(C)n1C1CC1 | / | 10µM* | ? | ? | / | -21%
CCCCCCSc1ccc([C@H]2N[C@@](CC(C)C)(C(=O)OC)[C@H]3C(=O)N(CC)C(=O)[C@@H]23)cc1 | / | ? | ? | ? | / | 10%
CCNC(=O)C1(C)CCN1CCC(=O)c1ccc(C)cc1 (centres undefined) | / | / | / | / | / | -1%
O=C1CC[C@@H](CN(Cc2ccccc2)Cc2cn[nH]c2-c2cc3ccccc3o2)N1 | -1 | 15µM* | -5% | ? | -6 | -18%
COc1ccc(NC(=O)CN2CCN(C(=O)c3ccco3)CC2)c(OC)c1 | -3 | -16% | 20% | 10µM* | -19 | 7%
SMILES | Cycloheximide cs | Pf growth 96h | HCV inhibitor | Pf growth 48h | Shiga inhibitor | AMA1 RON2 block
O=C(Nc1nc(-c2cccs2)cs1)c1cccc(S(=O)(=O)N2CCCCCC2)c1 | 21* | / | 11µM* | -21% | 99* | 42%
Cc1ccc(C(=O)CC(C(=O)O)n2cccn2)cc1 (centres undefined) | -1 | / | -1% | -9% | 20 | 3%
CCCNC(=O)c1cc(C)no1 | 8 | ? | 11% | / | 49 | -12%
COc1ccc2nc(SCC(=O)NC3CCCC3)c(C)cc2c1 | -4 | 33% | -8% | 1% | -5 | 10%
CNC(C)C#Cc1ccc2c(=O)c3c(OC)cccc3oc2c1 (centres undefined) | 37* | ? | / | ? | 46* | /
COc1ccc(Cc2n[nH]c(=S)n2-c2cc(C)ccc2C)cc1OC | / | / | / | / | / | 90%
CCCCN(CC)CCCNC(=O)c1cn(CC(C)C)c(=O)c2c1c1ccccc1n2C | 1 | -25% | ? | 13µM* | -6 | -4%
Cc1ccc(-c2cc(C(=O)NCCCN3CCOCC3)c3ccccc3n2)cc1C | 8 | ? | ? | -96% | 47* | -2%
Cc1ccc(Cn2cc(CCC(=O)O)c3ccccc32)cc1 | -1 | 4.7µM* | 1% | / | -1 | -17%
CCCCCCCCCCC[C@@H](C[C@@H]1OC(=O)[C@H]1CCCCCC)OC(=O)[C@H](CC(C)C)NC=O | 5 | / | -3% | / | 27 | 2%
COc1ccc(C(=O)NC(=S)NNC(=O)c2ccco2)cc1 | 27* | 1% | -15% | -40% | 22 | 68%
CN(Cc1ccccc1)C1CCCN(C(=O)c2ccc(Cl)s2)C1 (centres undefined) | 8 | ? | 0% | 2% | -9 | -11%
CSCC[C@H](NC(=O)OC(C)(C)C)c1nnc(SCc2cccc(F)c2)o1 | 1 | 31% | ? | ? | 9 | 31%
COC(=O)CCC(=O)Nc1ccc(N=Nc2ccccc2)cc1 | 39* | 63% | -1% | 56% | 64* | -11%
CN(CC(=O)Nc1ccccc1Cl)C(=O)COC(=O)c1nc(Cl)c(Cl)c(Cl)c1Cl | 45* | 0% | ? | -4% | 53* | -17%
OC[C@@H]1CN(Cc2ccncc2)C[C@H](n2cnc3c(NC4CCCC4)ncnc32)O1 | / | / | / | / | / | 0%
COc1ccc(-c2nnc3cccc(Cl)n23)c(OC)c1 | 10* | 15% | 0% | 16% | 43* | -2%
Cc1ccccc1Nc1nc(N)nc(CSc2nnc(-c3ccccc3)n2C)n1 | 18* | 13µM* | 20% | ? | 31 | 7%
CCN(CC)C(=O)C1CCCN(c2ccc([N+](=O)[O-])cc2[N+](=O)[O-])C1 (centres undefined) | -2 | 3% | -15% | -5% | -4 | 0%
COc1ccc(-c2nnc(-c3cccnc3)o2)cc1OC | 3 | 16% | 11% | / | 20 | 28%
CCOC(=O)c1c(C)[nH]c(C)c1C(=O)COC(=O)/C=C/c1cccc(C(F)(F)F)c1 | -1 | ? | -6% | 15µM* | -1 | -6%

Assay outcomes as filed in PubChem BioAssay.
